Records with an inconclusive call do not appear. Active and inactive are the calls of the source. The call rests on the fitted dose curve; in most records, active means well fitted curve in the direction sought with a large enough effect; inconclusive means small, poorly fitted or top-dose-only effect, or another doubt; inactive means no such curve, though single readings can be large or run the other way.
On the % scale 0 is the no-effect control and ±100 the full control effect.

In the experiment the target is Metallo-beta-lactamase type 2 (Klebsiella pneumoniae) (UniProt C7C422). The experiment in a line: qHTS to identify inhibitors of the New Delhi Metallo-beta-lactamase (NDM): assay validation screen against the NCATS LOPAC Collection (AID 1794843).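 Further: nitrocefin turnover by NDM-1 measured as 485 nm absorbance at plateau.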 Conditions: NDM-1 enzyme, nitrocefin hydrolysis, absorbance 485 nm; series mostly up to 38.4 µM; activity change, negative = inhibition: at the top concentration. In outline: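 Enzyme 2 nM final, 50 mM HEPES pH 7.0, 1 uM ZnSO4, 0.01% Tween20; cpds in DMSO, preincub w/ enzyme; + nitrocefin (50 uM stock); A485 at plateau; no-enzyme column as blank.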
Chain of Metallo-beta-lactamase type 2 (Klebsiella pneumoniae) (C7C422 whole entry, looked up): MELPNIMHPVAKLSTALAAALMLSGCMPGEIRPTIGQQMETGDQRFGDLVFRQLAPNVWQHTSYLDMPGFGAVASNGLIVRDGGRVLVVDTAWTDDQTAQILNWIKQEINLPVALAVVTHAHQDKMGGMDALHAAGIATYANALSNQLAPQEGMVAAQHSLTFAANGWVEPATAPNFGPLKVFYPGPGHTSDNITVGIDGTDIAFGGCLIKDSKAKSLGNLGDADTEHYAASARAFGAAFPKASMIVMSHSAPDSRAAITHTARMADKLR
As to `OCC1NCC(O)C(O)C1O` (stereo not drawn), the “activity change, negative = inhibition” value is -0.247% (inactive).
Turning to `COc1cc(CC(=O)O)ccc1O`, the “activity change, negative = inhibition” value is 0.908% (inactive).
Regarding `NC[C@@H]1O[C@H](c2ccccc2)Cc2c1ccc(O)c2O`, the “activity change, negative = inhibition” value was -0.94% (inactive).
`Nc1nc2c(cnn2CCc2ccccc2)c2nc(-c3ccco3)nn12`: the “activity change, negative = inhibition” value was 4.89% (inactive).
Next, `Nc1ncnc2c1nc(Sc1ccc(Cl)cc1)n2[C@H]1OC2COP(=O)(O)O[C@@H]2C1O` (stereo partly drawn): -1.09% (inactive).
As for `CC(C)(CO)Cc1cc(C(C)(C)C)c(O)c(C(C)(C)C)c1`, the figure is 7.51% (inactive); as for `CCCCCCCCCCCCCCSCC(=O)O`, -6.49% (inactive).
For the compound `CC(=O)C(C)=O`, the “activity change, negative = inhibition” value is -1.05% (inactive).
Regarding `Nc1ncnc2c1c(-c1ccc(Oc3ccccc3)cc1)cn2C1CCCC1`, the “activity change, negative = inhibition” value was 0.439% (inactive).
On to `N[C@@H](Cc1ccc(O)c(I)c1)C(=O)O`, for which the “activity change, negative = inhibition” value was -3.81% (inactive).
For the compound `COc1ccc(NC(=O)c2ccc(-c3ccc(-c4noc(C)n4)cc3C)cc2)cc1N1CCN(C)CC1`, the “activity change, negative = inhibition” value was 5.19% (inactive).
Next, `CNc1ncnc2c1ncn2[C@H]1C[C@H](OP(=O)(O)O)[C@@H](COP(=O)(O)O)O1`: -8.63% (inactive); `CSC(=N)N`: -11.6% (inactive).
Take `CSC(N)=NCCC[C@H](N)C(=O)O`: the “activity change, negative = inhibition” value is -11.6% (inactive).
Turning to `COc1cc(C(O)C(=O)O)ccc1O` (stereo not drawn), the “activity change, negative = inhibition” value was 1.88% (inactive).
Consider `O=C1C2C=CC=CC2=NC(=S)N1CCN1CCC(=C(c2ccc(F)cc2)c2ccc(F)cc2)CC1` (stereo not drawn), for which the “activity change, negative = inhibition” value was -0.693% (inactive).
In the case of `c1ccc2c(c1)CCC[C@H]2Nc1nc2ccccc2[nH]1`, the “activity change, negative = inhibition” value was -1.13% (inactive).
As for `O=c1onc2cnc3ccccc3n12`, the “activity change, negative = inhibition” value was -2.72% (inactive).
Next, `CC(N)(C(=O)O)c1ccc(C(=O)O)cc1` (stereo not drawn): -9.9% (inactive); `CCCCCCCCCCC/C=C\C(C)(C)/C=C\CCCC(=O)O`: 0.27% (inactive); `CC(C)C[C@H](NC(=O)[C@H](O)[C@H](N)Cc1ccccc1)C(=O)O`: -2.06% (inactive).
In the case of `OC[C@H]1NC[C@@H](O)[C@@H]1O`, the “activity change, negative = inhibition” value was -4.2% (inactive).
As for `c1ccc2c(c1)CC(N1CCN(c3cccc4c3OCCO4)CC1)C2`, the figure is 0.372% (inactive).
Next, `Cc1nc(N=Nc2ccc(C(=O)O)cc2)c(COP(=O)(O)O)c(C=O)c1O`: -2.9% (inactive).
Consider `N[C@H](C(=O)O)c1cc(O)cc(O)c1`, for which the “activity change, negative = inhibition” value is 3.27% (inactive).
As for `NC1CCN(O)C1=O` (stereo not drawn), the figure is -5.98% (inactive); as for `Cc1nc2c(OCc3ccccc3)cccn2c1CC#N`, 8.12% (inactive).
On to `COc1cc([C@@H]2c3cc4c(cc3[C@H](O)C3COC(=O)[C@@H]32)OCO4)cc(OC)c1OC` (stereo partly drawn), for which the “activity change, negative = inhibition” value was 2.88% (inactive).
Take `C/C(=C\c1ccc(C(=O)O)cc1)c1ccc2c(c1)C(C)(C)CCC2(C)C`: the “activity change, negative = inhibition” value is -0.0964% (inactive).
Take `CCCOC(=O)c1c(-c2ccccc2)nc(CC)c(C(=O)SCC)c1CCC`: the “activity change, negative = inhibition” value is -1.3% (inactive).
With `Cc1cccc(C(=O)NCN2CCN(c3ccccc3C#N)CC2)c1`, the “activity change, negative = inhibition” value is -11.9% (inactive).
Next, `Cn1ccnc1`: 7.57% (inactive); `NCC(O)(CS(=O)(=O)O)c1ccc(Cl)cc1` (stereo not drawn): -2.53% (inactive).
Turning to `COc1ccc2c(c1)c(CC(=O)O)c(C)n2C(=O)c1ccccc1`, the “activity change, negative = inhibition” value is -0.15% (inactive).
On to `NC(=O)c1cc[n+](CC2=C(C(=O)O)N3C(=O)[C@@H](NC(=O)[C@@H](c4ccccc4)S(=O)(=O)[O-])[C@H]3SC2)cc1`, for which the “activity change, negative = inhibition” value is 2.52% (inactive).
As for `NC1CONC1=O` (stereo not drawn), the figure is -14.1% (inactive); as for `O=C(O)C1CCNCC1`, -5.1% (inactive).
Take `O=c1oc(Cl)c(Cl)c2ccccc12`: the “activity change, negative = inhibition” value was -21.1% (inactive).

The values above are taken from PubChem BioAssay (NCATS).
